Laboratory results from ChEMBL document CHEMBL4513139, “CO-ADD screening of University of Strathclyde (UK) compounds”.
Potency and affinity values are given separately.

tested on: Klebsiella pneumoniae; details: Concentration 32 ug.mL-1; ASSAY_TEST Inhibition of Bacterial Growth; detection method Absorption (OD600); MEDIA CAMHB; plate type 384well; NBS; CORNING #3640; time 18 hr

SMILES | Inhibition [%]
CC(=O)N(C(C)=O)c1cc(C(=O)Nc2cc(C(=O)NCCC(=N)N)n(C)c2)n(C)c1.O=C(O)C(F)(F)F | 5.82
CC(C)CCc1sc(NC(=O)c2cc(NC(=O)c3ccc(/C=C/c4cc5ccccc5nc4On4nnc5ccccc54)cc3)cn2C)nc1C(=O)NCCN1CCOCC1.O=C(O)C(F)(F)F | -11.86
CC(C)CCc1sc(NC(=O)c2cc(NC(=O)c3ccc(/C=C/c4cc5ccccc5nc4Cl)cc3)cn2C)nc1C(=O)NCCN1CCOCC1.O=C(O)C(F)(F)F | -4.36
Cc1ncc(Cn2cc(CCCCO)nn2)c(N)n1 | 1.98
CCOC(=O)c1cc(NC(=O)c2cc(NC(=O)c3nc(N)sc3C(C)C)cn2C)cn1C | 11.43
Cn1cc(NC(=O)c2cc(NC(=O)c3ccc(/C=C/c4cccc(F)c4)cc3)cn2C)cc1C(=O)NCCN1CCOCC1.O=C(O)C(F)(F)F | -2.66
CCOC(=O)CCC(NC(=O)c1ccc(NCc2cn(Cc3cnc(C)nc3N)nn2)cc1)C(=O)OCC (centres undefined) | -10.59
Cc1ncc(CNc2ccc(C(C)(C)C)cc2)c(N)n1 | 2.67
COC(=O)CCC(=O)Nc1cc(C(=O)Nc2cc(C(=O)NCCN3CCOCC3)n(C)c2)n(C)c1.O=C(O)C(F)(F)F | 8.45
Cc1ncc(Cn2cc(CCC(=O)O)nn2)c(N)n1.O=C(O)C(F)(F)F | -1.46
CC(C)CCn1cc(NC(=O)c2cc(NC(=O)c3cc(NC(=N)c4ccccc4)cn3C)cn2C)cc1C(=O)NCCCN(C)C.O=C(O)C(F)(F)F.O=C(O)C(F)(F)F | 2.69
Cc1ncc(CO)c(N)n1 | -2.19
CC(C)c1sc(N)nc1C(=O)Nc1cc(C(=O)Nc2cc(C(=O)NCCN3CCOCC3)n(C)c2)n(C)c1.O=C(O)C(F)(F)F | -2.63
Cc1ncc(Cn2cc(CCCO)nn2)c(N)n1 | -1.34
Cc1ncc(Cn2cc(CCCN)nn2)c(N)n1.Cl | -8.29
COc1cccc(C(=N)Nc2cc(C(=O)Nc3cc(C(=O)Nc4cn(CCCN(C)C)cn4)n(C)c3)n(C)c2)c1.O=C(O)C(F)(F)F.O=C(O)C(F)(F)F | 25.01
CCOC(=O)c1cc(NC(=O)c2cc(NC(=O)c3nc(N)sc3CCC(C)C)cn2C)cn1C | 9.93
CC(C)CCc1sc(NC(=O)c2cc(NC(=O)c3cc(NC(=O)CCC(=O)O)cn3C)cn2C)nc1C(=O)NCCCN(C)C.O=C(O)C(F)(F)F | 2.15
CN(C)CCCNC(=O)c1cc(NC(=O)c2cc(NC(=O)c3cc(NC(=N)c4ccccc4)cn3C)cn2C)cn1C.O=C(O)C(F)(F)F.O=C(O)C(F)(F)F | 1.31
Cc1ncc(CNc2ccc(F)cc2)c(N)n1 | 12.64
Cn1cc(NC(=O)c2cc(NC(=O)c3sc(N)nc3C(F)(F)F)cn2C)cc1C(=O)NCCC(=N)N.O=C(O)C(F)(F)F | -8.6
CC(C)c1sc(N)nc1C(=O)Nc1cc(C(=O)NCCN2CCOCC2)n(C)c1.O=C(O)C(F)(F)F | 8.18
COc1ccc(CC(=O)Nc2cc(C(=O)Nc3cc(C(=O)Nc4cn(CCCN(C)C)cn4)n(C)c3)n(C)c2)cc1.O=C(O)C(F)(F)F | 2.03
COCCOC1CCN(C(=O)c2cc(NC(=O)c3cc(NC(=O)c4ccc(/C=C/c5ccc(OC)cc5)cc4)cn3C)cn2C)CC1.O=S(=O)(O)O | 1.91
Cc1ncc(Cn2cc(CCO)nn2)c(N)n1 | -3.23
Cc1ncc(Cn2cc(CO)nn2)c(N)n1 | -6.43
COCCOC1CCN(C(=O)c2cc(NC(=O)c3cc(NC(=O)c4ccc(/C=C/c5cnc6ccccc6c5)cc4)cn3C)cn2C)CC1 | 10.84
COc1ccc(/C=C(/C(=O)Nc2cc(C(=O)Nc3cc(C(=O)NCCCN(C)C)n(C)c3)n(C)c2)c2ccc(OC)cc2)cc1.O=C(O)C(F)(F)F | 4.2
CC(C)n1cc(NC(=O)c2cc(NC(=O)c3cc(NC=O)cn3C(C)C)cn2C)cc1C(=O)NCCCN(C)C.O=C(O)C(F)(F)F | 2.64
